# Assay results taken from publication PMC7826789 (International Journal of Molecular Sciences, 2021).
# System: PDPK1
smiles,measurement,value
CNc1nc(-c2ccc3c(N)n[nH]c3c2)cc(N2C[C@@H](C(=O)NC3CCCCC3)CC[C@H]2C)n1 [GSK2334470],Kinases covered,PDPK1
